Inconclusive results are not listed. A number with no mark means an inactive call. Calls of active or inactive are those of the source. Calls come from the whole dose curve; as a rule, active = well fitted activation curve with a large enough effect; inconclusive = small, poorly fitted or top-dose-only effect; inactive = flat fitted curve, though single readings scatter.

This assay can be described thus: Cell viability assay for measurement of the protective activity of small molecules against cell death caused by Zika virus infection in human astrocytoma cells. The settings on record: SNB-19 Zika virus cytoprotection, ATP luminescence, 72 h; series mostly up to 46.1 µM; protection from virus-induced cell death: at the top concentration. The gist of the method: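 SNB-19 astrocytoma cells pre-treated with compounds for 1 h, then infected with ZIKV at 2 FFU/cell and incubated 72 h at 37 C. Viability read as ATP luminescence; percent inhibition of virus-induced viability loss calculated.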
In the case of `CCCCCCCC/C=C/C(=O)O`, the “protection from virus-induced cell death” value was -6.5%. For `O=c1c2ccccc2nc2n1CCc1c-2[nH]c2ccccc12`, the “protection from virus-induced cell death” value is -7.42%. As for `CNC1[C@H](O)C(O[C@@H]2C(O)C(O[C@H]3O[C@H]([C@@H](C)NC)CC[C@H]3N)[C@@H](N)C[C@H]2N)OC[C@]1(C)O` (some centres not stated), the “protection from virus-induced cell death” value is 4.71%. On the same count and under the same terms, for `O=C(O)c1cccc(-c2noc(-c3ccccc3F)n2)c1` the value was -13.8%. In the case of `O=C(CS)Nc1ccccc1`, the “protection from virus-induced cell death” value was -2.47%. The same measure, in the same setting: the same measure for `O=C(Oc1ccccc1)c1cccc(C(=O)Oc2ccccc2)c1`: 3.11% [at 96.3 µM]. Turning to `O=C(Nc1ccc([N+](=O)[O-])cc1Cl)c1cc(Cl)ccc1O`, the Potency is 1550 nM (active). As for `Oc1cc(O)cc(/C=C/c2ccc(O)c(O)c2)c1`, the “protection from virus-induced cell death” value is -15.2%. On the same count and under the same terms, for `CCCC(=O)OC[C@@H](OC(=O)CCC)[C@@H](OC(=O)CCC)[C@H](Cn1c2nc(=O)[nH]c(=O)c-2nc2cc(C)c(C)cc21)OC(=O)CCC` the value was 6.76%; for `O=C(O)Cc1ccc(-c2ccccc2)cc1`, 3.6%; for `CC(O)=C(C#N)C(=O)Nc1ccc(C(F)(F)F)cc1`, -10%. For the molecule `C/C(=N\O)c1ccc(OCC(=O)N2CCCCC2)cc1`, the “protection from virus-induced cell death” value is -12.8%. The same measure, in the same setting: for `O=C(C=CC=Cc1ccc2c(c1)OCO2)N1CCCCC1` the value was 1.16%; for `Cc1nc(N)sc1-c1ccnc(Nc2ccc(N3CCOCC3)cc2)n1`, 22%. On the same count and under the same terms, for `O=C1NC(=O)C(=Cc2ccc(-c3ccc(F)cc3)o2)S1` the value was -4.09%; for `O=C(Nc1ccc(C(=O)O)c(O)c1)c1ccccc1`, 12.3%; for `[O-][n+]1ccccc1SSc1cccc[n+]1[O-]`, -20.1% [at 88.3 µM]. Still for that read-out and setting: for `c1ccc2[nH]c(-c3cscn3)nc2c1` the value was -1.36%; for `CCC(C(=O)O)c1ccc(N2Cc3ccccc3C2=O)cc1` (configuration not stated), -4.15%.

Turning to `COc1ccc(/C=C/C(=O)Nc2ccccc2C(=O)O)cc1OC`, the “protection from virus-induced cell death” value is -8.74%.

With `CS(=O)(=O)c1ccc(-c2cn3ccccc3n2)cc1`, the “protection from virus-induced cell death” value is -14.4%. On the same count and under the same terms, for `O=C(O)c1ccccc1NCCc1ccccc1` the value was 7.39%; for `CC(C(=O)O)c1ccc(C(=O)c2ccccc2)s1` (configuration not stated), -3.16%; for `Cc1oncc1C(=O)Nc1ccc(C(F)(F)F)cc1`, -6.36%. In the case of `C[C@H](NC(=O)C(=O)Nc1ccccc1C(C)(C)C)C(=O)N[C@@H](CC(=O)O)C(=O)COc1c(F)c(F)cc(F)c1F`, the Potency is 489 nM (active). `Cc1cc(O)c2ccccc2c1O`: the “protection from virus-induced cell death” value was -17.9%. For `CC=CC[C@@H](C)C(=O)[C@H]1C(=O)N[C@@H](C(C)C)C(=O)N(C)CC(=O)N(C)[C@@H](CC(C)C)C(=O)N[C@@H](C(C)C)C(=O)N(C)[C@@H](CC(C)C)C(=O)N[C@@H](C)C(=O)N[C@H](C)C(=O)N(C)[C@@H](CC(C)C)C(=O)N(C)[C@@H](CC(C)C)C(=O)N(C)[C@@H](C(C)C)C(=O)N1C`, the “protection from virus-induced cell death” value is -7.94%.

Take `COc1cccc(-c2cc(=O)c3ccccc3o2)c1N`: the “protection from virus-induced cell death” value is -13.9%. Still for that read-out and setting: the same measure for `O=C(O)c1ccccc1Nc1cccc(C(F)(F)F)c1`: -13.1%; for `CCCSc1ccc2nc(NC(=O)OC)[nH]c2c1`: 1.59%. Consider `CN(C)c1ccc2cc(C(=O)N[C@@H](CCCN=C(N)CCl)C(=O)NCc3ccccc3)ccc2c1`, for which the Potency is 4350 nM (active).

For `O=C(Nc1cc2cc[nH]c2cn1)c1ccccc1`, the “protection from virus-induced cell death” value is -20.2%. On the same count and under the same terms, for `O=C1C[C@@H](c2ccc(O)cc2)Oc2cc(O)cc(O)c21` the value was -7.24%; for `O=C1c2ccccc2-[n+]2ccc3c([nH]c4ccccc43)c21`, -21%. `Cc1cccc(/C=C/c2ccccc2)n1`: the “protection from virus-induced cell death” value is -0.0925%. The same measure, in the same setting: the same measure for `CN(C)c1ccc(C(=C2C=CC(=[N+](C)C)C=C2)c2ccccc2)cc1`: -19.4%; for `CN1CCN(c2cc3c(nn2)Oc2ccccc2N3C)CC1`: -0.644% [at 23.8 µM].
